In publication PMC7862700, “An all-to-all approach to the identification of sequence-specific readers for epigenetic DNA modifications on cytosine”:

Columns and labels:
Experiment in all cases: DAPPL (digital affinity profiling via proximity ligation, sequencing); 10 mM Tris-HCl pH 7.5, 50 mM NaCl, 1 mM DTT, 4% glycerol, room temperature, 30 min; GST-TFs on glutathione beads, 16-mer random dsDNA library, 0.1% formaldehyde crosslink after washing; high values mean tight binding
[1] = molecular target: T1, FEV (Homo sapiens, UniProt Q99581 1-238); details: protein: recombinant; tags: N-terminal GST; dsDNA, one strand shown
T1 sequence: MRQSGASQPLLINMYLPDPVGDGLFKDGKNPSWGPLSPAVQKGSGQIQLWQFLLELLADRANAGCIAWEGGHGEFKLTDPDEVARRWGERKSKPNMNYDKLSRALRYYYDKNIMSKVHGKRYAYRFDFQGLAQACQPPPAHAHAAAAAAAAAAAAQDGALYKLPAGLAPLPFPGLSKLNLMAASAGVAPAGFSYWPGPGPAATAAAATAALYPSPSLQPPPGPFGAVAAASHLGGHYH
Method in brief: (§1)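 GST fusions of human transcription factors were expressed in yeast and captured with glutathione beads. Once given DNA barcodes and pooled alongside a tag-only sample, they were incubated for 30 min at room temperature with 200 nmole of a random double-stranded 16-mer DNA library in Tris/NaCl/DTT/glycerol buffer, then washed, crosslinked (0.1% formaldehyde), proximity-ligated, PCR-amplified and sequenced on an Illumina NextSeq500. The binding signal of each hexamer is its read frequency for a factor divided by its frequency for the tag-only sample.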

[2] = molecular target: ETV5 (Homo sapiens, UniProt P41161 1-510); details: protein: recombinant; tags: N-terminal GST; dsDNA, one strand shown
Sequence of ETV5 (P41161 whole entry): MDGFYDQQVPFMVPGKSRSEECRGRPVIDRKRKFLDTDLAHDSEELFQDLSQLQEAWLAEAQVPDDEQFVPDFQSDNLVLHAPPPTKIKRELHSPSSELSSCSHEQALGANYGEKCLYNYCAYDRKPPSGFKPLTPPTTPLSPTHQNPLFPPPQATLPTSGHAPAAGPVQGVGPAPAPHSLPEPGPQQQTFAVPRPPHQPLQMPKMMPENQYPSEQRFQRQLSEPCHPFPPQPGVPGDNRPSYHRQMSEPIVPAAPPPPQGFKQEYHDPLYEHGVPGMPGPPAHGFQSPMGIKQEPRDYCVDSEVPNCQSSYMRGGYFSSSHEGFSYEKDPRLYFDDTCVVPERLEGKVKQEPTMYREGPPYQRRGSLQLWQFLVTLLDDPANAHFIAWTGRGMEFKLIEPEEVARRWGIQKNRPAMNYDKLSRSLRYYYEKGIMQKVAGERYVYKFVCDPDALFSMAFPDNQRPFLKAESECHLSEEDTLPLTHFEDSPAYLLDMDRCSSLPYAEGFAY
Method in brief: as §1

[3] = molecular target: HSF1 (Homo sapiens, UniProt Q00613 1-529); details: protein: recombinant; tags: N-terminal GST; chain copies: 3; dsDNA, one strand shown
Sequence of HSF1 (Q00613 whole entry): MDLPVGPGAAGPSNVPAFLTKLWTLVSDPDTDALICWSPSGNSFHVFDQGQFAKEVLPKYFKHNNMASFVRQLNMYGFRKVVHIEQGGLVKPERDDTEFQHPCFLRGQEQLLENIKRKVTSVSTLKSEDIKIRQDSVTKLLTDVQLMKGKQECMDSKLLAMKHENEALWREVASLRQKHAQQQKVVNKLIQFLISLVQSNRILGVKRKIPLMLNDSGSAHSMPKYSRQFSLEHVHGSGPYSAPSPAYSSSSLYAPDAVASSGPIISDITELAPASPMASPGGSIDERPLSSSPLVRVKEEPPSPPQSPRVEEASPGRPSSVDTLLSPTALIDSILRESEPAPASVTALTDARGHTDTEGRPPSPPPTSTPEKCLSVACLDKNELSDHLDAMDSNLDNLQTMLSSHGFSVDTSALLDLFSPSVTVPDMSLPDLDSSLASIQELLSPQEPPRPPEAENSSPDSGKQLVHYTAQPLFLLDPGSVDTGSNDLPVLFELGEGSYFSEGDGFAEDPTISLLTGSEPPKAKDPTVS
Method in brief: as §1

[4] = molecular target: T2, SPIC (Homo sapiens, UniProt Q8N5J4 1-248); details: protein: recombinant; tags: N-terminal GST; dsDNA, one strand shown
T2 sequence: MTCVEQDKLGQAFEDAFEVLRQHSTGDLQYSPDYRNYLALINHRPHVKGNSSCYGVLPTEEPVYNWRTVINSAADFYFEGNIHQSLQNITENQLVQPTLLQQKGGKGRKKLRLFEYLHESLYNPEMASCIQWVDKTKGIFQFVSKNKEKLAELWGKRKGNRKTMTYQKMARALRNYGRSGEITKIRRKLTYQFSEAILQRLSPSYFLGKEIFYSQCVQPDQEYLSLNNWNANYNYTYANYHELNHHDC
Method in brief: as §1

[5] = molecular target: ELF4 (Homo sapiens, UniProt Q99607 1-663); details: protein: recombinant; tags: N-terminal GST; dsDNA, one strand shown
Sequence of ELF4 (Q99607 whole entry): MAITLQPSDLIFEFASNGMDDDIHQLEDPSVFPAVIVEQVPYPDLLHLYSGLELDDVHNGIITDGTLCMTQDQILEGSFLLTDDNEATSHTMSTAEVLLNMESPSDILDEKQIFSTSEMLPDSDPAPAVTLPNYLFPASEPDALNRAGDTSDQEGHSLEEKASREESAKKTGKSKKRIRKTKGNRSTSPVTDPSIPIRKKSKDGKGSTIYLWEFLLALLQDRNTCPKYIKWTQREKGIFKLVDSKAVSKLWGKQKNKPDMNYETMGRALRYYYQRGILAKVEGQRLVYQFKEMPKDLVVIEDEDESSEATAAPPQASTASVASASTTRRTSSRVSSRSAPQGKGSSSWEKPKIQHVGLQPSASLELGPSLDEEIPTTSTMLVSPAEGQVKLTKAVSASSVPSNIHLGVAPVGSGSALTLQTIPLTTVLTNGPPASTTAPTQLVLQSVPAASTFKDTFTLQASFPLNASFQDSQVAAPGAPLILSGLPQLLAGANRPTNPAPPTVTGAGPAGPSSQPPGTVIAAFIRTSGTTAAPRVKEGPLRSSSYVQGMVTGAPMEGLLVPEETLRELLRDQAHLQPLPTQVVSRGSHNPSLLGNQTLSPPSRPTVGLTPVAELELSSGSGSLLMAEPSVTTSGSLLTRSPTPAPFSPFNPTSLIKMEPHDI
Method in brief: as §1

[6] = molecular target: T3, ELK4 (Homo sapiens, UniProt P28324-2 1-405); details: protein: recombinant; tags: N-terminal GST; dsDNA, one strand shown
T3 sequence: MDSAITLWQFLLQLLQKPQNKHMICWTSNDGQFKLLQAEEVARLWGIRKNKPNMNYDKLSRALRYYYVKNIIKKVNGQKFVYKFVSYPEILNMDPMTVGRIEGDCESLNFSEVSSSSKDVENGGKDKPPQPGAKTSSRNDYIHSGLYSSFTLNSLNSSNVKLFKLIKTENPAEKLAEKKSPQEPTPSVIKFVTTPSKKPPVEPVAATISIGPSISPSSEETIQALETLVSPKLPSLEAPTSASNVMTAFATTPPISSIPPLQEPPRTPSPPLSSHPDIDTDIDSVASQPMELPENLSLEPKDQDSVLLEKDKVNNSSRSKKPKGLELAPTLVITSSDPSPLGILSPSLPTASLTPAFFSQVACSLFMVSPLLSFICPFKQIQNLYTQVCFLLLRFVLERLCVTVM
Method in brief: as §1

[7] = molecular target: T4, ETV2 (Homo sapiens, UniProt O00321 1-342); details: protein: recombinant; tags: N-terminal GST; dsDNA, one strand shown
T4 sequence: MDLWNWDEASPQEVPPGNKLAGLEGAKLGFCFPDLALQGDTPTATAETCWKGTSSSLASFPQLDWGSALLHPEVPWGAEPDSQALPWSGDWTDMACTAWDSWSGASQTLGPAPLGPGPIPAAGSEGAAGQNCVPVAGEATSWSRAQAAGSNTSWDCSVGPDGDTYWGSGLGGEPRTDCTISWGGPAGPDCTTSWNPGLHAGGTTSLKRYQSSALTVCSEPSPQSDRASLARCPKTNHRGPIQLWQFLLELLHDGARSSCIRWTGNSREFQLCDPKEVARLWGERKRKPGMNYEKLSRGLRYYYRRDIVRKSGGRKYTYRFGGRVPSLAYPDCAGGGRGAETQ
Method in brief: as §1

[8] = molecular target: T5, ELF3 (Homo sapiens, UniProt P78545 1-371); details: protein: recombinant; tags: N-terminal GST; dsDNA, one strand shown
T5 sequence: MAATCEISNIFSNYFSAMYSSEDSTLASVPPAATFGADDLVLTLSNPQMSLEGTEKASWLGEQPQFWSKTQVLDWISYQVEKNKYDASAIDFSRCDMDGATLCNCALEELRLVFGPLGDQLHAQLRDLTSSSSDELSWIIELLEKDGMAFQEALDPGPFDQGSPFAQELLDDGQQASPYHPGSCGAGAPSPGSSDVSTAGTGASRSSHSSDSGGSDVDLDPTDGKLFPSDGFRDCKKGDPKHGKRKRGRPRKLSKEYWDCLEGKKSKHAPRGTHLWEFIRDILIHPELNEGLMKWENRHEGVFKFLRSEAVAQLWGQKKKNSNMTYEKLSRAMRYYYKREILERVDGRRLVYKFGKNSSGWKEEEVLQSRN
Method in brief: as §1

[9] = molecular target: CRX (Homo sapiens, UniProt O43186 1-299); details: protein: recombinant; tags: N-terminal GST; dsDNA, one strand shown
Sequence of CRX (O43186 whole entry): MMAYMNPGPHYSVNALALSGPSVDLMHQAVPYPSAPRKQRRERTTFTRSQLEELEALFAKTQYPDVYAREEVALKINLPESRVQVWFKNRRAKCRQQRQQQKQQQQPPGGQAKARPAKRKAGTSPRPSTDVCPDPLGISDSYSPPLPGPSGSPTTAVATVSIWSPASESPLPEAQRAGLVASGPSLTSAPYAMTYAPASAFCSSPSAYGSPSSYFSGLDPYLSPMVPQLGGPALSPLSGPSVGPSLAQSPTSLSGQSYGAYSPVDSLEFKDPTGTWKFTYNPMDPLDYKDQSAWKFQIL
Method in brief: as §1

[10] = molecular target: ETV1 (Homo sapiens, UniProt P50549 1-477); details: protein: recombinant; tags: N-terminal GST; dsDNA, one strand shown
Sequence of ETV1 (P50549 whole entry): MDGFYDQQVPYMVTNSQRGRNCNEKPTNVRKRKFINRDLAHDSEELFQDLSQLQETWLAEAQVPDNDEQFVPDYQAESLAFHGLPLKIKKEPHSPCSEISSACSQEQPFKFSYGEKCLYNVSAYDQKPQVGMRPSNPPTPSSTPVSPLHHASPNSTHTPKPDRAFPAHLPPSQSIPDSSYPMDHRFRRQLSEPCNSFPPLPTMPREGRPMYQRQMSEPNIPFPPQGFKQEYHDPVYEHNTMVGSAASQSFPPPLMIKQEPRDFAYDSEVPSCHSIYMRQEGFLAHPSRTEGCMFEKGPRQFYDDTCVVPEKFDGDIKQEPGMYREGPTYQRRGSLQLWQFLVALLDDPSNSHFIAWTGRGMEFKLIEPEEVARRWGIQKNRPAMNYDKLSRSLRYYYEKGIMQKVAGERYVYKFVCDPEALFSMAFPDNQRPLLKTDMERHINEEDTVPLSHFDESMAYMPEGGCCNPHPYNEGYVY
Method in brief: as §1

[11] = molecular target: T6, ERF (Homo sapiens, UniProt P50548 1-548); details: protein: recombinant; tags: N-terminal GST; dsDNA, one strand shown
T6 sequence: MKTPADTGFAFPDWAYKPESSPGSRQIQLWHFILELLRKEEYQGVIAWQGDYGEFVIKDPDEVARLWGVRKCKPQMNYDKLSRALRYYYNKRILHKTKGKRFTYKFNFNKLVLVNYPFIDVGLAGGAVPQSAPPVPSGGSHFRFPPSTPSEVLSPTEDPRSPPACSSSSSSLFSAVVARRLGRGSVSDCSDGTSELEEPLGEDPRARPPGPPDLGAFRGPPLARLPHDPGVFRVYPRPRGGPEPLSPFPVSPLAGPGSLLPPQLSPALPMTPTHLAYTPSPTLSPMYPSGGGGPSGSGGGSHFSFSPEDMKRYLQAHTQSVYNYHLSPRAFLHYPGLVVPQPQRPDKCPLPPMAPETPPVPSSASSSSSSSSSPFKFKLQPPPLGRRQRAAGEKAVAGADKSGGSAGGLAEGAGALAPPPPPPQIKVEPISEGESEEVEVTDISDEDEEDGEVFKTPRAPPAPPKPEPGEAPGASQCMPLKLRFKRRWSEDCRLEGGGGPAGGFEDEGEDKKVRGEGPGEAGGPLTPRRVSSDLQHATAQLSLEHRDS
Method in brief: as §1

[12] = molecular target: T7, ETV3L (Homo sapiens, UniProt Q6ZN32 1-361); details: protein: recombinant; tags: N-terminal GST; dsDNA, one strand shown
T7 sequence: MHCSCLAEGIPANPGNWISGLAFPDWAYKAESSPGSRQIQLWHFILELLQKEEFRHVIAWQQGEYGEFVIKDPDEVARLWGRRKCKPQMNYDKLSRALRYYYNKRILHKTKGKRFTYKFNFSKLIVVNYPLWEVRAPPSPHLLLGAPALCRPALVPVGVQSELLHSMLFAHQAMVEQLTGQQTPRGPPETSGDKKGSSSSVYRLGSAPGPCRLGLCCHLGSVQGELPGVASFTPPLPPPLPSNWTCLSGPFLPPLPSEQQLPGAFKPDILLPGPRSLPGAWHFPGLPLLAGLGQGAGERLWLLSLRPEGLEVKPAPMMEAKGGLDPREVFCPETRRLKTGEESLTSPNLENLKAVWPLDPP
Method in brief: as §1

[13] = molecular target: T8, ETS2 (Homo sapiens, UniProt P15036 1-469); details: protein: recombinant; tags: N-terminal GST; dsDNA, one strand shown
T8 sequence: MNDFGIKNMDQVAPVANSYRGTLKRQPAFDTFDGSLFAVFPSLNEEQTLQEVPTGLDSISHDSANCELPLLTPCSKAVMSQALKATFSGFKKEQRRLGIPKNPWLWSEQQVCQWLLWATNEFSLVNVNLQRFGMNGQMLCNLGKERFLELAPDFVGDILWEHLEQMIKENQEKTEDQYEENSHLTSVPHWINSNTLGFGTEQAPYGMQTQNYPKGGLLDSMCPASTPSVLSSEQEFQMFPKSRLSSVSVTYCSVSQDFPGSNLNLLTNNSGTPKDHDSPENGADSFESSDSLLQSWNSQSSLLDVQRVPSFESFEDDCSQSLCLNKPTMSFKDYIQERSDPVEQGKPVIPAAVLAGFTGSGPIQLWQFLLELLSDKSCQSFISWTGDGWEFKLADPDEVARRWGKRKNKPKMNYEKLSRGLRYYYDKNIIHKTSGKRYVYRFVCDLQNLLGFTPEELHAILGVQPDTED
Method in brief: as §1

[14] = molecular target: T9, SPDEF (Homo sapiens, UniProt O95238 1-335); details: protein: recombinant; tags: N-terminal GST; dsDNA, one strand shown
T9 sequence: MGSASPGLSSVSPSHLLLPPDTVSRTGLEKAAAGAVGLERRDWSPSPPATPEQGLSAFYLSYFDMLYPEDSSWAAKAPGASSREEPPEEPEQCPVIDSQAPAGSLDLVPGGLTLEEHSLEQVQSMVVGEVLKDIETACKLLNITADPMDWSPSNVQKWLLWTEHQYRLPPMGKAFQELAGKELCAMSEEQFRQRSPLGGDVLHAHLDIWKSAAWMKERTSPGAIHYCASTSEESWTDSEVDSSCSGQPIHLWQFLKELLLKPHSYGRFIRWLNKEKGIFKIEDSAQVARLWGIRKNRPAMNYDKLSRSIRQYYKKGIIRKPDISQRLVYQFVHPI
Method in brief: as §1

[15] = molecular target: T10, ETV7 (Homo sapiens, UniProt Q9Y603 1-341); details: protein: recombinant; tags: N-terminal GST; dsDNA, one strand shown
T10 sequence: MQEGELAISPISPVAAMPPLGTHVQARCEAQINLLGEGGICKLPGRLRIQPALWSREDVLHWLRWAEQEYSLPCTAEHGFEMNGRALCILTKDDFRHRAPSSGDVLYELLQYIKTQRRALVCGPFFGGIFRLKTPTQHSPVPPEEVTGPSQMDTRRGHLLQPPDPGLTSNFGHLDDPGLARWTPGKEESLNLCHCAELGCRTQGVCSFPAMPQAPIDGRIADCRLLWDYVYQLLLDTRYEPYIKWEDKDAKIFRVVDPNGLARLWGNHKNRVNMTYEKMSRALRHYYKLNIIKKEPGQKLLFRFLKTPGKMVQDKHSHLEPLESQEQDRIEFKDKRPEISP
Method in brief: as §1

[16] = molecular target: T11, ELF5 (Homo sapiens, UniProt Q9UKW6-2 1-255); details: protein: recombinant; tags: N-terminal GST; dsDNA, one strand shown
T11 sequence: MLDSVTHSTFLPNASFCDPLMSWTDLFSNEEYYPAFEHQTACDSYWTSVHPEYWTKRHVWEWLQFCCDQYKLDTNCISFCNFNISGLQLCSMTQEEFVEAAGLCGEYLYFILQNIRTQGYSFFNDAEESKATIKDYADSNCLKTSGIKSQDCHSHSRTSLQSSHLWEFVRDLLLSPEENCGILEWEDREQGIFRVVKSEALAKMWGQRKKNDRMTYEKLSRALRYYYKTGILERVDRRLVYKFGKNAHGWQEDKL
Method in brief: as §1

[17] = molecular target: T12, ETV3 (Homo sapiens, UniProt P41162-2 1-143); details: protein: recombinant; tags: N-terminal GST; dsDNA, one strand shown
T12 sequence: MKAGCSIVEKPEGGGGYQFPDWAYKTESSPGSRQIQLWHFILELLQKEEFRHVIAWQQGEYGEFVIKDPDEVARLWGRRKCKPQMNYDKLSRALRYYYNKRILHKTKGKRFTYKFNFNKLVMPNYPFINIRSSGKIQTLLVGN
Method in brief: as §1

[18] = molecular target: ETV6 (Homo sapiens, UniProt P41212 1-452); details: protein: recombinant; tags: N-terminal GST; dsDNA, one strand shown
Sequence of ETV6 (P41212 whole entry): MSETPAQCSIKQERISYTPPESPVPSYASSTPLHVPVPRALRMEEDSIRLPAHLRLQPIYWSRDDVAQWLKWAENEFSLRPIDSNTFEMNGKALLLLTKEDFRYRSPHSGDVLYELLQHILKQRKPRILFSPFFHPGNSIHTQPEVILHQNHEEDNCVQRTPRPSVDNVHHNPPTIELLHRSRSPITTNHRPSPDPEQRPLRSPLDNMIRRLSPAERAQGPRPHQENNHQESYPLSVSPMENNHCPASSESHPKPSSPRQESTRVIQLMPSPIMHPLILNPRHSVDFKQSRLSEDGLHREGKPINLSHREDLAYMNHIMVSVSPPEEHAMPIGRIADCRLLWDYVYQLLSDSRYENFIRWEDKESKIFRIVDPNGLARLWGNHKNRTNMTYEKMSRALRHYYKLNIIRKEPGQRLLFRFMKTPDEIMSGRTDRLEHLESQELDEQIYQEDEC
Method in brief: as §1

Sequence	binding signal [1]	binding signal [2]	binding signal [3]	binding signal [4]	binding signal [5]	binding signal [6]	binding signal [7]	binding signal [8]	binding signal [9]	binding signal [10]	binding signal [11]	binding signal [12]	binding signal [13]	binding signal [14]	binding signal [15]	binding signal [16]	binding signal [17]	binding signal [18]
TAGTTA	1.07 fold enrichment (6-mer frequency, TF over GST control)	1.19 fold enrichment (6-mer frequency, TF over GST control)	1.26 fold enrichment (6-mer frequency, TF over GST control)	1.11 fold enrichment (6-mer frequency, TF over GST control)	1.15 fold enrichment (6-mer frequency, TF over GST control)	1.26 fold enrichment (6-mer frequency, TF over GST control)	1.09 fold enrichment (6-mer frequency, TF over GST control)	1.29 fold enrichment (6-mer frequency, TF over GST control)	1.54 fold enrichment (6-mer frequency, TF over GST control)	1.05 fold enrichment (6-mer frequency, TF over GST control)	1.18 fold enrichment (6-mer frequency, TF over GST control)	1.1 fold enrichment (6-mer frequency, TF over GST control)	1.12 fold enrichment (6-mer frequency, TF over GST control)	1.06 fold enrichment (6-mer frequency, TF over GST control)	1.1 fold enrichment (6-mer frequency, TF over GST control)	1.06 fold enrichment (6-mer frequency, TF over GST control)	1.12 fold enrichment (6-mer frequency, TF over GST control)	1.16 fold enrichment (6-mer frequency, TF over GST control)
TAAGAT	1.15 fold enrichment (6-mer frequency, TF over GST control)	1.13 fold enrichment (6-mer frequency, TF over GST control)	1.76 fold enrichment (6-mer frequency, TF over GST control)	1.25 fold enrichment (6-mer frequency, TF over GST control)	1.21 fold enrichment (6-mer frequency, TF over GST control)	1.29 fold enrichment (6-mer frequency, TF over GST control)	1.31 fold enrichment (6-mer frequency, TF over GST control)	1.3 fold enrichment (6-mer frequency, TF over GST control)	2.49 fold enrichment (6-mer frequency, TF over GST control)	1.28 fold enrichment (6-mer frequency, TF over GST control)	1.3 fold enrichment (6-mer frequency, TF over GST control)	1.12 fold enrichment (6-mer frequency, TF over GST control)	1.19 fold enrichment (6-mer frequency, TF over GST control)	1.31 fold enrichment (6-mer frequency, TF over GST control)	1.19 fold enrichment (6-mer frequency, TF over GST control)	1.11 fold enrichment (6-mer frequency, TF over GST control)	1.2 fold enrichment (6-mer frequency, TF over GST control)	1.28 fold enrichment (6-mer frequency, TF over GST control)
